These results are taken from PubChem BioAssay (NCATS).

Inconclusive results are not listed. Active and inactive are the calls of the source. The call rests on the fitted dose curve; in most records, active means well fitted inhibition curve with a large enough effect; inconclusive means small, poorly fitted or top-dose-only effect; inactive means flat fitted curve, though single readings scatter.
On the % scale 0 is the no-effect control and ±100 the full control effect; potency means the concentration at half of the fitted maximal effect.

Glutathione peroxidase 1 (Homo sapiens), sequence (P07203 whole entry, looked up): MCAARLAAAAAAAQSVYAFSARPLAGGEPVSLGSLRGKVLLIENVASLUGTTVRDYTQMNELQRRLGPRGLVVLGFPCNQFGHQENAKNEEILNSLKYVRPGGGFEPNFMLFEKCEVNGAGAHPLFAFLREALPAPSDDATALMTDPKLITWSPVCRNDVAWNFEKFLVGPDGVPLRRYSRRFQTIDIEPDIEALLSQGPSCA

This experiment concerns the target Glutathione peroxidase 1 (Homo sapiens) (UniProt P07203). The experiment is described as follows: Primary qHTS Assay for Inhibitors of Recombinant Selenoprotein Glutathione Peroxidase 1 (GPX1) (AID 1845191). Further: nearly all actives have a fitted effect of over 65% in size. The conditions noted are these: recombinant GPX1, GR-coupled NADPH fluorescence, 15 min; series mostly up to 48.8 µM; activity, negative = inhibition: at the top concentration. A digest of the protocol:
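Recombinant GPX1 (10 nM final) was preincubated with compound for 30 min at room temperature, then reacted with 1 mM GSH, 0.5 mM CHP, 0.5 mM NADPH and 100 nM glutathione reductase; NADPH fluorescence (340/450 nm) was read at 0 and 15 min.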
(In general: Quantitative high-throughput screening tests each substance at several concentrations.)
In the case of `NC1(C(=O)O)CC1`, the result was inactive.
Regarding `COc1ccc2c(c1)c(CC(=O)O)c(C)n2C(=O)c1ccccc1`, the “activity, negative = inhibition” value was -2.07% (inactive).
Still for that read-out and setting: for `N[C@@H](CCC(=O)N[C@H](CSN=O)C(=O)NCC(=O)O)C(=O)O` the value was -28.8% (inactive).
For the compound `NC(=O)c1ccccc1`, the result was inactive.
Regarding `CC(C)(CO)Cc1cc(C(C)(C)C)c(O)c(C(C)(C)C)c1`, the “activity, negative = inhibition” value was -7.11% (inactive).
As for `O=c1ccc2c(OCCCCc3ccccc3)c3ccoc3cc2o1`, the outcome was inactive.
Regarding `CC(=O)O[C@H]1CC2(C)[C@@H](C[C@@H](O)[C@H]3[C@@]4(C)CC[C@@H](O)[C@@H](C)[C@@H]4CC[C@@]32C)C1=C(CCC=C(C)C)C(=O)O` (stereo partly specified), the Potency entry was “inactive”.
Regarding `C=CCN1CCc2c(cc(O)c(O)c2Cl)C(c2ccccc2)C1` (stereo unspecified), the result was inactive.
Consider `CCCc1c(-c2ccc(O)cc2)nn(-c2ccc(O)cc2)c1-c1ccc(O)cc1`, for which the “activity, negative = inhibition” value is -25.5% (inactive).
For `c1ccc2nc(C3=NCCN3)ccc2c1`, the “activity, negative = inhibition” value was -10.3% (inactive).
As to `Nc1ncnc2c1c(-c1ccc(Oc3ccccc3)cc1)cn2C1CCCC1`, the Potency entry is “inactive”.
As to `Nn1nnc2ccccc21`, the outcome was inactive.
Take `Nc1nc2c(cnn2CCc2ccccc2)c2nc(-c3ccco3)nn12`: the “activity, negative = inhibition” value is 2.08% (inactive).
Turning to `COc1cc(N)c(Cl)cc1C(=O)OCCN1CCCCC1`, the result was inactive.
On to `Nc1ccc(N2C(=O)c3ccccc3C2=O)c(Cl)c1`, for which the “activity, negative = inhibition” value was 2.7% (inactive).
On to `CCCn1c(=O)c(C)cn2nc(N)nc12`, for which the result was inactive.
For `CN1CCC2(CCN3CCc4c(oc5ccccc45)C3C2)N(C)C1=O` (stereo unspecified), the “activity, negative = inhibition” value was 4.77% (inactive).
The same measure, in the same setting: for `COc1ccc(CCn2nnnc2C2(c3ccc(C)cc3)CC2)cc1` the value was -24.6% (inactive).
Same read-out and setting: next, `CN1Cc2sccc2C(c2ccc(O)c(O)c2)C1` (stereo unspecified): -6.39% (inactive).
The same measure, in the same setting: for `NC/C=C\C(=O)O` the value was -23.1% (inactive).
As for `Cn1c(=O)c2[nH]c(-c3ccc(S(=O)(=O)O)cc3)nc2n(C)c1=O`, the Potency was 10 µM (active).
